RGS8-Gao – RGS8-Galphao binding modulators, primary screen, biochemical, multiplexed bead flow cytometry. response (percent of control binding), % at 10 µM. AID 1423, 2008. actives lie on both sides. hit rate 0.34% among 220,000; in the data active = response below about 60% or above about 140%; inactive = in between;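 also: Galphao activated as the GDP aluminium fluoride complex binding bead-coupled RGS8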
Target sequence (P09471 whole entry, looked up): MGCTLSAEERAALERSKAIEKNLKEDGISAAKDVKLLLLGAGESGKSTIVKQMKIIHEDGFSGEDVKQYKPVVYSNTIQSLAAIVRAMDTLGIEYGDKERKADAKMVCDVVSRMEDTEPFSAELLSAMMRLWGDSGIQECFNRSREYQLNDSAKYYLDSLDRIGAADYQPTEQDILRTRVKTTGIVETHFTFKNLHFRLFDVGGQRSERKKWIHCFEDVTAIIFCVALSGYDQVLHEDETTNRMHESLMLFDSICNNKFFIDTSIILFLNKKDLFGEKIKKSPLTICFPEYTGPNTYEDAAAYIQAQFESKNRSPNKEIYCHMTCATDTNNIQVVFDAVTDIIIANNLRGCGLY
GSH fluor – compound fluorescence on glutathione beads, profiling panel, artefact control, biophysical, 488/530 nm, flow cytometry; hit rate 0.25% among 190,000; fluorescence (KMESF) at 10 µM; GSH beads flow cytometry, compound fluorescence 488/530 nm; hits give high values; in the data active = fluorescence above about 89;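 also: glutathione beads carrying GST-tagged Bcl family fusion proteins plus one bare bead set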
RGS7-Gao reg – RGS7-Galphao binding modulators, primary screen, biochemical, multiplexed bead flow cytometry | Guanine nucleotide-binding protein G(o) subunit alpha (Homo sapiens), P09471 | actives lie on both sides | binding response (% of control), % at 10 µM | hit rate 0.35% among 220,000; in the data active = binding response below about 49% or above about 150%; inconclusive = no clear call, values can overlap the other calls; inactive = in between;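 also: fluorescent Galphao held in activated GDP-AlF4 state binding bead-coupled RGS7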
Avidin fluor – green autofluorescence of compounds with avidin beads – biophysical, 488/530 nm, flow cytometry, artefact control, profiling panel | compound fluorescence 488/530 nm; hits give high values | fluorescence (KMESF) at 10 µM | hit rate 0.38% among 220,000 | AID 1775, 2009; in the data active = fluorescence above about 47
RGS4-Gao reg – modulators of RGS4 binding to Galphao, primary screen, biochemical, multiplexed bead flow cytometry | actives lie on both sides | hit rate 0.33% among 220,000 | AID 1415, 2008 | binding response (% of control), % at 10 µM; in the data active = binding response below about 49% or above about 150%; inactive = in between;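 also: fluorescent Galphao activated with aluminum fluoride binding bead-coupled RGS4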
RGS16-Gao – modulators of RGS16 binding to Galphao, primary screen, biochemical, human proteins, multiplexed bead flow cytometry; binding response (% of control), % at 10 µM; Regulator of G-protein signaling 16 (Homo sapiens) + Guanine nucleotide-binding protein …; hit rate 0.38% among 220,000; bead-based flow cytometry RGS16-Galphao binding, fluorescence; actives lie on both sides;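 also: Galphao activated by GDP with aluminum fluoride before binding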
RGS4-Gao HTS – modulators of RGS–Galpha-o binding, primary screen, biochemical, multiplexed beads, flow cytometry, RGS4/7/8/16/19. multiplexed bead flow cytometry. shares compounds with RGS16-Gao. hit rate 99% among 1,600. RGS4–Galpha-o binding response, % at 10 µM. AID 1504, 2009;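 also: fluorescently labeled Galpha-o bound to GDP with aluminium fluoride binding biotinylated RGS beads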
Target sequence (P09471 whole entry, looked up): as above
Target sequence (P49798 whole entry, looked up): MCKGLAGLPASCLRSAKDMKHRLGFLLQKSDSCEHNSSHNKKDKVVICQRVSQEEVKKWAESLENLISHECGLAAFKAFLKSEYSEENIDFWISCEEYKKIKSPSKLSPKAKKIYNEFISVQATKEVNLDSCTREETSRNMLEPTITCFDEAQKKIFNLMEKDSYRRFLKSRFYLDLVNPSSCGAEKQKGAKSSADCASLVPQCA
Biotin-avidin – disruption of biotin probe capture by avidin, counter-screen for RGS protein interaction modulators, biochemical, flow cytometry, bead-based | shares compounds with RGS16-Gao | streptavidin beads, fluorescein-biotin binding | inhibition, % at 10 µM | 1,700 tested, under 10 active | AID 1783, 2009;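 active = inhibition above 50%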;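 also: median green fluorescence of gated singlet beads compared with DMSO control wells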
RGS8-Gao confirm – RGS8-Galphao binding modulators, confirmation, biochemical, multiplexed bead flow cytometry, single concentration; shares compounds with RGS16-Gao; hit rate 3% among 1,700; bead-based flow cytometry RGS8-Galphao binding, fluorescence; actives lie on both sides; AID 1836, 2009; binding response (% of control), % at 10 µM; in the data active = binding response below about 72% or above about 130%; inactive = in between;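 also: Galphao activated as GDP AlF4 complex before binding bead RGS8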
RGS7-Gao confirm – RGS7-Galphao binding modulators, confirmation, biochemical, multiplexed bead flow cytometry, single concentration | shares compounds with RGS16-Gao | bead-based flow cytometry RGS7-Galphao binding; actives lie on both sides | response (percent of control binding), % at 10 µM | hit rate 7.8% among 1,700; in the data active = response below about 75% or above about 130%; inactive = in between;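 also: fluorescent Galphao activated with GDP and aluminum fluoride binding bead-coupled RGS7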
RGS16-Gao conf – modulators of RGS16-Galphao protein binding, confirmation, biochemical, single concentration, multiplexed bead flow cytometry | response (% of control binding), % at 10 µM | shares compounds with RGS16-Gao | hit rate 4% among 1,700 | AID 1838, 2009 | bead-based flow cytometry; actives lie on both sides; in the data active = response below about 74% or above about 130%; inactive = in between;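 also: Galphao activated as the GDP aluminium fluoride complex binding bead-coupled RGS16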
RGS4-Gao confirm – modulators of RGS4-Galphao protein binding, confirmation, biochemical, single concentration, multiplexed bead flow cytometry. shares compounds with RGS16-Gao. actives lie on both sides. hit rate 4% among 1,700. binding response (% of control), % at 10 µM; in the data active = binding response below about 74% or above about 130%; inactive = in between
RGS19-Gao conf – regulators of RGS19-Galphao binding, confirmation, biochemical, single point, multiplexed bead flow cytometry | shares compounds with RGS16-Gao | bead-based flow cytometry RGS19-Galphao binding; actives lie on both sides | response (percent of control binding), % at 10 µM | hit rate 5% among 1,700 | AID 1841, 2009; in the data active = response below about 50% or above about 160%; inactive = in between
Hits are given with their value; . = inactive; ? = inconclusive; / = no result given; [ ] = another dose, or the depositor's remark. Shown are actives, neighbours in structure and some others; about 1.2% of the full set was active somewhere. Unless noted, no rule for the calls is given here.

SMILES	RGS8-Gao	GSH fluor	RGS7-Gao reg	Avidin fluor	RGS4-Gao reg	RGS16-Gao	RGS4-Gao HTS	Biotin-avidin	RGS8-Gao confirm	RGS7-Gao confirm	RGS16-Gao conf	RGS4-Gao confirm	RGS19-Gao conf
CC(C)(C)c1ccc(C(=O)Oc2ccccc2CCC(=O)O)cc1	.	/	?	.	.	.	/	/	/	/	/	/	/
CCNC(=O)Cn1c(=O)c(=O)n(Cc2ccccc2)c2ccc(Cl)cc21	.	.	171[activator]	57	162[activator]	243[activator]	/	.	.	.	.	.	.
CCC(C)(C(=O)NC1CCCC1)N(Cc1cccs1)C(=O)c1ccc2c(c1)OCO2 (stereo unspecified)	.	.	.	.	.	.	/	/	/	/	/	/	/
COc1ccc(N2CCN(c3nc4ccccc4n3CC(=O)c3ccccc3)CC2)cc1	.	.	165[activator]	76	.	.	108	.	.	.	.	.	.
CCC(C)(C)NC(=O)C1CCN(S(=O)(=O)c2cccs2)CC1	.	.	424.1[activator]	80	465.1[activator]	363.9[activator]	/	.	.	.	.	.	.
O=C(NCc1cccnc1)c1ccc(COc2cccc3ccccc23)o1	56.4	.	46.8	.	49.2	.	/	.	.	.	.	.	.
Cc1cc2nc(/N=C(\N)NC(=O)N3c4ccccc4Sc4ccccc43)nc(C)c2cc1C	.	.	.	.	.	.	/	/	/	/	/	/	/
CCC1CCCCN1C(=S)NC1CCCCC1 (stereo unspecified)	.	.	.	.	.	.	/	/	/	/	/	/	/
Cc1ccc(N=Cc2nc(-c3ccc(C)cc3)oc2O)cc1	.	.	.	.	.	.	/	/	/	/	/	/	/
O=C(CN1CCOCC1)Nc1ccccc1-c1ccccc1	.	.	.	.	.	.	/	/	/	/	/	/	/
O=[N+]([O-])c1cccc(-c2nnc(SCc3cccnc3)o2)c1	.	.	.	.	.	.	/	/	/	/	/	/	/
CC(=O)c1ccc(NC(=O)C(C)OC(=O)c2ccc3c(c2)nc(C)n3-c2ccccc2)cc1 (stereo unspecified)	.	.	.	.	.	219[activator]	112	.	.	.	.	.	.
CCOC(=O)C1C(c2ccc(O)c(O)c2)NC(=S)NC1(O)C(F)(F)F (stereo unspecified)	.	.	34.5	.	17.5	.	/	.	.	.	.	.	.
Cc1nccn1S(=O)(=O)c1ccc(Br)cc1Br	.	.	168.4[activator]	92	.	.	145.4	/	/	/	/	/	/
CC/C(=N/NC(=O)c1ccccc1)c1ccc(OCCN2CCOCC2)cc1	189[activator]	.	190[activator]	.	207[activator]	.	/	.	.	.	.	.	.
Cc1cc(C)cc(OCC(=O)OCC(=O)Nc2ccc(Cl)cn2)c1	.	.	.	.	.	.	/	/	/	/	/	/	/
O=C1CC(NC(=O)C(F)(F)F)c2cc3c(cc21)OCO3 (stereo unspecified)	.	.	.	.	.	.	/	/	/	/	/	/	/
O=C(Nc1ccccn1)NC1CCCCC1	/	.	/	/	198.9[activator]	/	/	.	.	.	.	.	.
CN1CCN(C(CNS(=O)(=O)c2ccc(Cl)cc2)c2cccnc2)CC1 (stereo unspecified)	.	.	157.1[activator]	130	.	.	109.6	.	.	.	.	.	.
Cc1cc(C)c(C(=O)OCCNC(=O)c2cccnc2)cc1C	.	.	184[activator]	215	.	.	122	.	.	.	.	.	.
OCCC1CN(Cc2cccn2-c2nccs2)CCN1C1CCCCC1 (stereo unspecified)	.	.	.	.	.	.	/	/	/	/	/	/	/
CCN(CC)S(=O)(=O)c1ccc(N2CCOCC2)c(NC(=O)C23CC4CC(CC(Cl)(C4)C2)C3)c1	.	.	.	.	.	.	/	/	/	/	/	/	/
CCOC(=O)C(CSCc1ccccc1)NC(=O)OC(C)(C)C (stereo unspecified)	.	.	.	.	.	-920	93	/	/	/	/	/	/
CC(C)COc1ccc(/C(O)=C2/C(=O)C(=O)N(CCN(C)C)C2c2ccncc2)cc1 (stereo unspecified)	.	.	.	.	.	.	/	/	/	/	/	/	/
COc1ccc(-c2c(C#N)c(C)nc3c2C(=O)c2ccccc2-3)cc1	.	.	.	.	.	.	/	/	/	/	/	/	/
SMILES	RGS8-Gao	GSH fluor	RGS7-Gao reg	Avidin fluor	RGS4-Gao reg	RGS16-Gao	RGS4-Gao HTS	Biotin-avidin	RGS8-Gao confirm	RGS7-Gao confirm	RGS16-Gao conf	RGS4-Gao confirm	RGS19-Gao conf
CCOC(=O)C1CCCN(c2c(N3CCN(c4cccc(Cl)c4)CC3)c(=O)c2=O)C1 (stereo unspecified)	30	.	18	.	29	16	/	.	.	.	.	.	.
Cc1ccc(-c2nc3sc(C#N)c(N)n3c(=O)c2C#N)cc1	.	.	.	.	.	.	/	/	/	/	/	/	/
N#CC(C#N)=Cc1cccn1-c1ccc(S(N)(=O)=O)cc1	.	.	.	.	.	.	/	/	/	/	/	/	/
COc1ccc(S(=O)(=O)N(CC(=O)N2CCOCC2)Cc2ccccc2)cc1	.	.	217[activator]	230	.	.	119	.	.	.	.	.	.
O=C(COc1ccccc1)N1CCN(S(=O)(=O)c2ccc(Cl)cc2)CC1	.	.	.	.	.	.	/	/	/	/	/	/	/
Cc1ccc(C)c(CN2CCNC2=O)c1	13.3	.	15.2	.	20.3	7.9	/	.	.	.	.	.	.
CC(C)(C)c1ccc(-c2ncccc2O)cc1	.	.	.	.	.	.	/	/	/	/	/	/	/
